Reference: PubChem BioAssay (NCATS)
Inconclusive results are not listed. Where a call stands in place of a potency, no number is given. A number with no mark means an inactive call. Active and inactive are the calls of the source. Unless noted, calls follow the shape of the dose curve; as a rule, active = well fitted curve in the direction sought with a large enough effect; inconclusive = small, poorly fitted or top-dose-only effect, or another doubt; inactive = no such curve, though single readings can be large; an effect the other way counts as inactive or inconclusive.

Key:
[1] = target: Calcium and integrin-binding protein 1 (Homo sapiens) (UniProt Q99828); experiment: Primary qHTS for Identification of Calcium Integrin Binding Protein 1 (CIB1) Competitor (AID 1508620);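 also: GST tagged CIB1 binding a fluorescein labelled alphaIIb integrin peptide tracer; top concentration of the series differs between compounds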
Chain of Calcium and integrin-binding protein 1 (Homo sapiens) (Q99828 whole entry, looked up): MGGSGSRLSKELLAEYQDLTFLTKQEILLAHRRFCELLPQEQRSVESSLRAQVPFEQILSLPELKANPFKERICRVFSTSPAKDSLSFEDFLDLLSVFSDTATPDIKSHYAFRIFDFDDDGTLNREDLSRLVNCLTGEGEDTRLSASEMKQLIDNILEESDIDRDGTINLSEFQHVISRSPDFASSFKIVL
How it was run: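 Fluorescence polarization competition: CIB1-GST (1 uM final) preincubated with compound 15 min at room temperature, then FITC-labeled alphaIIb peptide (100 nM final) added for another 15 min. Polarization read at Ex 480/Em 540.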

[2] = target: Cytochrome P450 2D6 (Homo sapiens) (UniProt P10635); experiment: Cytochrome P450 family 2 subfamily D member 6 (CYP2D6) small molecule antagonists: luciferase biochemical (cell-free) qHTS assay (AID 1645840; active = well fitted curve in the direction sought with a large enough effect in the repeat runs; an effect the other way counts as inactive or inconclusive; also: nearly all actives have a fitted effect of over 55% in size; also: potency is read from the fitted curve at half-maximal effect)
Chain of Cytochrome P450 2D6 (Homo sapiens) (P10635 whole entry, looked up): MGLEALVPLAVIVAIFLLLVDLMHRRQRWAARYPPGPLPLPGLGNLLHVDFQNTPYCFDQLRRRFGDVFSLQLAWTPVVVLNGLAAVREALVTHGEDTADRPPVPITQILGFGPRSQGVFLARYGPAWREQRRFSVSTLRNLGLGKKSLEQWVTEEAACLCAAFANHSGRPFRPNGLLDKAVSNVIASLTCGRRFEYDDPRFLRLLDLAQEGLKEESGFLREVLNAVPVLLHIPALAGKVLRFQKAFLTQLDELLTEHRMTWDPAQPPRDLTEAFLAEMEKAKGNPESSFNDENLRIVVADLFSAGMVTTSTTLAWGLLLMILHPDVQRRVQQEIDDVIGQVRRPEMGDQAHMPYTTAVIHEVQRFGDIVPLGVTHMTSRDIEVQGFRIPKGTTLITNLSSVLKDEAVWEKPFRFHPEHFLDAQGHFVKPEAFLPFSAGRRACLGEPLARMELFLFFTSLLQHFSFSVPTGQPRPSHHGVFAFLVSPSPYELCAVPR
How it was run: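 P450-Glo CYP2D6 system: proluciferin substrate converted by enzyme to luciferin, read by luminescence proportional to activity. Enzyme-substrate mix with compound 10 min at room temperature, then NADPH regeneration 1 h before detection reagent.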

[3] = target: Cytochrome P450 3A4 (Homo sapiens) (UniProt P08684); experiment: Cytochrome P450 family 3 subfamily A member 4 (CYP3A4) small molecule antagonists: luciferase qHTS assay (AID 1645841; active = well fitted curve in the direction sought with a large enough effect in the repeat runs; an effect the other way counts as inactive or inconclusive; also: nearly all actives have a fitted effect of over 45% in size; also: potency is read from the fitted curve at half-maximal effect)
Chain of Cytochrome P450 3A4 (Homo sapiens) (P08684 whole entry, looked up): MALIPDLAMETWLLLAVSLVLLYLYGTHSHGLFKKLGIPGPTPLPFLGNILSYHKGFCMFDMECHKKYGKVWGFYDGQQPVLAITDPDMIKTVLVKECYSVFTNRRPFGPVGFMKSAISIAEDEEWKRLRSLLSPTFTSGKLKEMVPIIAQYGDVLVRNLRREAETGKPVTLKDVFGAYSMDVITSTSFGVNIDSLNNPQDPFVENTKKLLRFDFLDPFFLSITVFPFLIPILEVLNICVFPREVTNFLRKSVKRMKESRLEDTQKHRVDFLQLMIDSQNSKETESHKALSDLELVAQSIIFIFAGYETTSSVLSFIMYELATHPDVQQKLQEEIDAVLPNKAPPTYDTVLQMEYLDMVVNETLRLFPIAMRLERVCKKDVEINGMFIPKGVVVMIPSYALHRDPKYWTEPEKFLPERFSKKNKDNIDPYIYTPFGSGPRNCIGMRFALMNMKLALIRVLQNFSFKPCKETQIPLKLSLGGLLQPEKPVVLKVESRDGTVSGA
How it was run: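 P450-Glo CYP3A4 enzyme with proluciferin substrate was preincubated with DMSO-dissolved compounds for 10 min at room temperature. NADPH regeneration solution started a 1 h reaction. Detection reagent stopped it, and luminescence was read after 20 min.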

[4] = target: Cytochrome P450 2C9 (Homo sapiens) (UniProt P11712); experiment: Cytochrome P450 family 2 subfamily C member 9 (CYP2C9) small molecule antagonists: luciferase biochemical (cell-free) qHTS assay (AID 1645842; active = well fitted curve in the direction sought with a large enough effect in the repeat runs; an effect the other way counts as inactive or inconclusive; also: nearly all actives have a fitted effect of over 55% in size; also: potency is read from the fitted curve at half-maximal effect)
Chain of Cytochrome P450 2C9 (Homo sapiens) (P11712 whole entry, looked up): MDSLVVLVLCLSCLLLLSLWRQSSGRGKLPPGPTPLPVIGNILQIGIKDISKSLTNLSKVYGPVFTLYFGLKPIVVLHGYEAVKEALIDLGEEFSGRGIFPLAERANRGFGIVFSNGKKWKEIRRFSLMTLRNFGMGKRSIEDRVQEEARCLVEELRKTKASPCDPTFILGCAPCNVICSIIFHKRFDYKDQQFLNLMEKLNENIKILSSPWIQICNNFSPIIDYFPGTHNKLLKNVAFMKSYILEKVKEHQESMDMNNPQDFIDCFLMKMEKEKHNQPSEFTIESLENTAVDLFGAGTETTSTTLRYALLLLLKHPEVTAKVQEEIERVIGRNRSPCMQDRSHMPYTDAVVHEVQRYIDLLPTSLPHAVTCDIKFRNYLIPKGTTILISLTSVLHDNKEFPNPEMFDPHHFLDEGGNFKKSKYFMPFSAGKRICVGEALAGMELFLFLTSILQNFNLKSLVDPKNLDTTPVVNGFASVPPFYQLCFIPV
How it was run: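 P450-Glo CYP2C9 system: proluciferin substrate with enzyme in mix containing 0.4% BSA, 10 min at room temperature, then NADPH regeneration solution added and incubated 1 h at 37C. Detection reagent stopped reaction; luminescence read after 20 min as RLU.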

[5] = Primary qHTS for inhibitors of nuclear receptor binding SET domain protein 2 (NSD2) in an isogenic RCH-ACV NSD2 p.E1099K mutant (9B) (AID 1645876); also: nearly all actives have a fitted effect of over 70% in size; also: potency is read from the fitted curve at half-maximal effect
[6] = Primary qHTS for small molecule stabilizers of the endoplasmic reticulum resident proteome: Secreted ER Calcium Modulated Protein (SERCaMP) assay (AID 1508630)
How it was run: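 The SH-SY5Y reporter protocol was run at 3 concentrations up to 38.3 uM (primary) or 11 concentrations (follow-up): 16 h compound, 100 nM thapsigargin for 4 h, then extracellular luciferase luminescence.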

[7] = Primary qHTS for inhibitors of nuclear receptor binding SET domain protein 2 (NSD2) in an RCH-ACV wild type WT cells (2C) (AID 1645877); also: potency is read from the fitted curve at half-maximal effect; nearly all actives have a fitted effect of over 70% in size

With `C=C(C)Cn1c(SCC(=O)c2cccs2)nc2sc3c(c2c1=O)CCCC3` the Potency [1] was “inactive” and the Potency [2] was “inactive”.
With `O=c1[nH]c2ccccc2n1CCN1CCN(c2cccc(C(F)(F)F)c2)CC1` the Potency [1] was “inactive” and the Potency [2] was 7.56 µM (active).
With `Fc1ccc(-c2nc(-c3ccccc3F)[nH]c2-c2ccncc2)cc1` the Potency [1] was “inactive” and the Potency [2] was 1.2 µM (active).
With `CC(C)(N)c1ncc(-c2ccc(OC(F)(F)F)cc2)[nH]1` the Potency [1] was “inactive” and the Potency [2] was 23.9 µM (active).
With `COc1ccccc1N1CCN(CC[C@@](C)(C(=O)C2CCCCC2)c2ccccc2)CC1` the Potency [1] was “inactive”, the Potency [2] was 12 µM (active) and the Potency [3] was 6.01 µM (active). The Potency [4] was 8.49 µM (active) and the Potency [5] was 16.3 µM (active).
In the case of `O=C(Nc1cc(C(F)(F)F)ccc1N1CCCCC1)c1ccncc1`, the Potency [1] is reported as “inactive” and the Potency [2] is reported as 8.49 µM (active).
With `O=C(Nc1ccc2[nH]c(=O)oc2c1)C(=O)N1CCC(Cc2ccc(F)cc2)CC1` the Potency [1] was “inactive” and the Potency [2] was 21.3 µM (active).
For `CC(C)(C)c1ccc2c(c1)CC[C@H]2NC(=O)Nc1cccc2[nH]ncc12`, the Potency [1] was “inactive” and the Potency [2] was “inactive”.
In the case of `O=S(=O)(c1ccccc1)N(CC(F)(F)F)c1ccc(C(O)(C(F)(F)F)C(F)(F)F)cc1`, the Potency [1] is reported as “inactive”, the outcome [6] is reported as “inactive” and the Potency [5] is reported as 23 µM (active). The Potency [7] was 23 µM (active).
In the case of `COc1ccc(C#Cc2ccc(C(=O)N3CCC[C@@H](O)C3)c(F)c2)cc1`, the Potency [1] is reported as “inactive” and the Potency [2] is reported as “inactive”.
In the case of `CCCN(CCc1ccsc1)C1CCc2c(O)cccc2C1` (centres undefined), the Potency [1] is reported as “inactive” and the Potency [2] is reported as 0.338 µM (active).
In the case of `Cc1cn2c(n1)Cc1ccc(Cl)cc1C(c1ccc(N)cc1)=N2`, the Potency [1] is reported as “inactive” and the Potency [2] is reported as 16.9 µM (active).
With `O=C(c1cc(Cc2n[nH]c(=O)c3ccccc23)ccc1F)N1CCCNCC1` the Potency [1] was “inactive” and the Potency [2] was “inactive”.
For `O=c1[nH]c2ccc(C#CCN3CCC(Cc4ccccc4)CC3)cc2[nH]1`, the Potency [1] was “inactive” and the Potency [2] was 0.338 µM (active).
For `O=C(Nc1ccccc1Br)NC1CCN(c2ccc(C(F)(F)F)cn2)C1` (centres undefined), the Potency [1] was “inactive” and the Potency [2] was 10.7 µM (active).
In the case of `C=CC(=O)N1CC(N2CCN(C(=O)CNc3cc(C4CC4)c(Cl)cc3O)CC2)C1`, the Potency [1] is reported as “inactive” and the Potency [2] is reported as “inactive”.
For `CC1(NC(=O)c2ccc(C#Cc3cccc(F)c3)cn2)COC1`, the Potency [1] was “inactive” and the Potency [2] was “inactive”.
With `COc1cc(C[C@H]2C(=O)OC[C@@H]2Cc2ccc(OC)c(OC)c2)ccc1O` the Potency [1] was “inactive” and the outcome [6] was “inactive”.
With `O=C(CNC(=O)c1cccc(C(F)(F)F)c1)N[C@@H]1CCN(Cc2ccc(Cl)cc2)C1` the Potency [1] was “inactive” and the Potency [2] was 0.0535 µM (active).
In the case of `COc1ccc(Sc2ccc(NC(=O)c3ccccc3Cl)cc2C#N)cc1`, the Potency [1] is reported as “inactive” and the Potency [2] is reported as “inactive”.
For `CCCn1ncc(CN2CCCC(C(=O)c3cccc(OC(C)C)c3)C2)c1C` (centres undefined), the Potency [1] was “inactive” and the Potency [2] was 0.338 µM (active).
For `O=C(NC1CCC1)c1ccc(C#Cc2cccc(F)c2)nc1`, the Potency [1] was “inactive”, the Potency [2] was “inactive” and the Potency [3] was “inactive”. The Potency [4] was “inactive” and the Potency [5] was “inactive”.
With `O=C(Nc1ccc(N(Cc2ccsc2)C(=O)Cn2nnc3ccccc32)cc1)C1CC1` the Potency [1] was “inactive” and the Potency [2] was 4.77 µM (active).
